The source made the active and inactive calls. Rule for the calls: active = hit-call score of the fitted dose curve at least 0.9, where 1 is the maximum; inactive = score below 0.9.

Read-out in the assay: Cytochrome P450 (CYP24A1), CYP24A1 (gene 1591)
Nature of the assay: LTEA_HepaRG_CYP24A1: Life Technologies and Expression Analysis (LTEA) Assay for Cytochrome P450 (CYP24A1) using HepaRG (AID 2283478). The following applies: mRNA level, 48 h; actives raise or lower the signal. On the procedure: LTEA_HepaRG is a cell based, multiplexed-readout assay that uses HepaRG, a human liver cell line, with measurements taken at 48 hours after chemical dosing on a 96-well plate.LTEA_HepaRG_CYP24A1 is one of 102 assay component(s) measured in the LTEA HepaRG cell culture assay. It is a marker of NR mediated metabolism.Data from the assay component LTEA_HepaRG_CYP24A1 was analyzed into 1 endpoint. This assay endpoint, LTEA_HepaRG_CYP24A1, was analyzed with bidirectional fitting relative to DMSO as the negative control and baseline of activity. Using a type of inducible reporter, measures of mRNA induction for gain or loss-of-signal activity can be used to understand regulation of transcription factor activity. To generalize the intended target to other relatable targets, this assay endpoint is annotated to the cyp intended target family, where the subfamily is xenobiotic metabolism.
A total of 1060 chemcials from the ToxCast library were tested in eight-point concentration-response experiments. Cell culture and cytotoxicity assays were conducted at Thermo Fisher Scientific's Custom Services facility (Madison, WI). A single lot of human HepaRG cells (Thermo Fisher Scientific, Frederick, MD) was used for the cell culture experiments. 96-well format collagen type I coated plates of human HepaRG cells were prepared using established methods. Briefly, cryopreserved HepaRG cells were thawed, plated at a density of approximately 100,000 cells/well in HepaRG Thaw, Plate, and General Purpose media (HPRG770, Thermo Fisher Scientific), and incubated for 48 hours. 0.5% DMSO was selected as vehicle control to balance the requisite need of DMSO in HepaRG cultures to maintain differentiation (for example, baseline metabolism, proportions of hepatocytes vs. cholangiocytes), while enabling further hepatic receptor pathway activation (for example, PXR and CAR) in response to chemical exposure. 48 hours after plating, the culture medium was replaced with HepaRG Serum-Free Incudtion Media. Cells were exposed to each test chemical in duplicate and maintained in CO2 incubators for another 48 hours. Chemical plates were thawed to room temperature and 200x concentrations of treatment groups were prepared. 8-point conentration-reponse curves were made with the highest exposure at 100 uM, followed by half-log dilutions, all in 0.5% DMSO. Each test plate contained variouse controls, induction positive controls (1mM phenobarbital), cytotoxicity positive controls ([…] aflatoxin B1), vehicle controls (0.5% DMSO), and total lysis controls (0.5% DMSO). Cell morphology images were taken using an Essen IncuCyte FLR automated microscope, with six 96-well plates imaged in about 24 minutes. Images were captured and exported and JPEG files. Spent culture media was transfered to black-well plates for the LDH assay, and remaining media was sorted at -80 C for later use. Cells were treated with RLT buffer and frozen until shipped for gene expression analysis. Total RNA was isolated from the cell suspension in 75 uL of Buffer RLT (Qiagen, Germantown, MD 20874) by Quintiles/Expression Analysis (Durham, NC) using a custom isolation procedure. Total RNA from each plate well was transferred to a preamplification plate. Fluidigm's 96.96 Dynamic ArrayTM (Fluidigm, Amsterdam, the Netherlands) technology was used for gene expression analyses by quantitative reverse transcription polymerase chain reaction (qRT-PCR, performed by Quintiles/Expression Analysis, Durham, NC)89. Standard TaqManTM Assays (Applied Biosystems/ThermoFisher Scientific, Foster City, CA) were used to assess the expression of 93 genes selected based on their selectivity and sensitivity to important hepatic receptors known to be modulated by environmental chemicals; importance in human hepatocyte functionality; and hepatotoxicity. […]
In the case of `COc1cc(S(=O)(=O)O)c(C)cc1N=Nc1c(O)ccc2cc(S(=O)(=O)O)ccc12`, the compound was classed as inactive.

For `Oc1ccc2c(c1)OC[C@@H](N1CCC(O)(c3ccc(F)cc3)CC1)[C@H]2O`, the outcome was inactive.

Turning to `COCCOC[C@H](CC1(C(=O)NC2CCC(C(=O)O)CC2)CCCC1)C(=O)Oc1ccc2c(c1)CCC2` (stereo not given in full), the result was inactive.

As to `COc1ccc(C)cc1N`, the compound was classed as inactive.

Turning to `CCCCCCCCCCCCCCCC`, the compound was classed as inactive.

As for `O=C(N[C@@H](Cc1ccccc1)[C@@H](O)C(=O)N1C[C@@H](O)[C@@H](O)C1)c1cc2cc(Cl)ccc2[nH]1`, the result was inactive.

Turning to `CNCc1cc(F)ccc1Oc1ccc(Cl)c(Cl)c1`, the compound was called inactive.

With `Cc1oc(-c2ccccc2)nc1CCOc1cccc2c1ccn2CCC(=O)O`, the result was inactive.

In the case of `O=C(O)Cc1ccccc1Nc1c(Cl)cccc1Cl`, the compound was called inactive.

Regarding `Nc1nc(N)c2nc(CNc3ccc(C(=O)N[C@@H](CCC(=O)O)C(=O)O)cc3)cnc2n1`, the outcome was inactive.

On to `CCOC(=O)C(C)(C)Oc1ccc(Cl)cc1`, for which the call was inactive.

Regarding `Cc1ccc(C)c(C)c1`, the result was inactive.

On to `CCCCCCCCCCC`, for which the compound was classed as inactive.

On to `O=c1[nH]cc(F)c(=O)[nH]1`, for which the outcome was inactive.

As to `NS(=O)(=O)c1cc2c(cc1Cl)NCNS2(=O)=O`, the call was inactive.

As for `CCc1c(C(=O)NN2CCCCC2)nn(-c2ccc(Cl)cc2Cl)c1-c1ccc(Br)cc1`, the compound was called inactive.

With `Cc1ccc2ncccc2c1`, the compound was classed as inactive.

Take `CC(=O)C(C)=CC1C(C)=CCCC1(C)C` (stereo not given): the compound was called inactive.

Turning to `CCCCCCCCCCCC(=O)OC`, the compound was classed as inactive.

Regarding `COc1cc(-c2nc(NC(=O)c3cc4cc(C)cc(C)c4n3CC(=O)O)sc2CCC2CCCCC2)c(OC)cc1Cl`, the outcome was inactive.

On to `CC1=C(/C=C/C(C)=C/C=C/C(C)=C/CO)C(C)(C)CCC1`, for which the compound was called inactive.

With `COc1ccc(S(=O)(=O)N2C(=O)[C@@](c3ccccc3OC)(N3C[C@H](O)C[C@H]3C(=O)N(C)C)c3cc(Cl)ccc32)c(OC)c1`, the result was inactive.

With `CNC(=O)[C@H]1O[C@@H](n2cnc3c(NCc4cc(Cl)ccc4OCc4cc(C)no4)ncnc32)[C@H](O)[C@@H]1N`, the outcome was inactive.

As for `CC=Cc1ccc(O)c(OC)c1`, the compound was called inactive.

Take `CC(=O)OC/C=C(\C)CCC=C(C)C`: the compound was classed as inactive.

As to `NCCO`, the compound was called inactive.

For `Cc1cc(=O)[nH]c(=S)[nH]1`, the call was inactive.

Take `CC1(C)CC(N=C=O)CC(C)(CN=C=O)C1` (stereo not given): the result was inactive.

For the compound `CCCCCCCCCCCCCO`, the compound was called inactive.

For `c1cc(-c2ccncc2)ccn1`, the compound was classed as inactive.

In the case of `COc1ccc2c(c1)c(CC(=O)O)c(C)n2C(=O)c1ccc(Cl)cc1`, the result was inactive.

For `OC[C@@H](O)[C@@H](O)[C@H](O)[C@H](O)CO`, the compound was called inactive.

Take `Cc1nc(-c2ccc3c(c2)CCN(CCC2CCC(NC(=O)/C=C/c4ccc(F)cc4)CC2)CC3)no1` (stereo not given): the outcome was inactive.

In the case of `O=C(O)CCCCC(=O)O`, the compound was called inactive.

As to `COCCOCCOC`, the half-maximal activity concentration (AC50) (in general, the concentration at which the activity in the assay is half-maximal) is 388 nM (active).

As to `CCNc1cccc(C)c1`, the outcome was inactive.

With `Cc1ccccc1Cl`, the compound was called inactive.

On to `C=CCOC(=O)c1ccccc1C(=O)OCC=C`, for which the compound was called inactive.

As to `C1CCC(SSC2CCCCC2)CC1`, the compound was classed as inactive.

On to `COC(=O)c1ccc(O)cc1`, for which the outcome was inactive.

For the origin of these results see PubChem BioAssay (EPA / NIEHS).
